# According to PubChem BioAssay (Tox21):
# The source made the active and inactive calls. A call without a number means that no potency is given here. Calls come from the whole dose curve.
# Test: G protein-coupled receptor (GPCR) small molecule agonists, calcium flux assay: HEK293 wild type cell line counter screen (AID 1920065)
# Conditions: HEK293 WT calcium flux, fluorescence, agonist mode; series mostly up to 57.6 µM
# Description: U.S. Tox21 Program National Center for Advancing Translational Sciences [NCATS] Division of Preclinical Innovation [DPI] U.S. Environmental Protection Agency [EPA] National Institutes of Environmental Health Sciences [NIEHS] National Toxicology Program [NTP] U.S. Food and Drug Administration [FDA] Assay overview: The increased intracellular calcium release that occurred upon G protein-coupled receptor (GPCR) activation led to the frequent use of calcium flux assays to detect GPCR activation. For the purpose of studying and screening compounds that may activate GPCR, receptor-overexpressing models were typically generated using Hek293 wild-type (WT) cells. In order to eliminate the compounds that may have induced calcium release for non-specific activation, a counter-assay utilizing calcium flux on Hek293 WT cells was performed. The data were formulated in order to serve as a control for any calcium flux detection utilizing Hek293 cells with either GPCR overexpression or gene modification. The procurement of Hek293 WT cells from ATCC. Fluorescence intensity can be utilized to determine the activation of the compound in a calcium flux assay. As a counter control, this cell line was utilized to screen the Tox21 10K compound library.
# Assay Protocol Summary: Hek293 cells were dispensed at 1500cells/4uL/well in 1536-well black wall/clear bottom plates using a multidrop dispenser. After the assay plates were incubated at a 37 C/5% CO2 incubator for 18 hours, 4 uL of Calcium Dye Solution was added to each well. The plates were incubated at 37 C for 1 hour. For agonist mode, 23 nL of compounds dissolved in DMSO, positive control (ATP) or DMSO only was transferred to the assay plate by a pin tool station. The fluorescence intensity in the plates was measured using FDSS 7000EX kinetic plate reader with a filter set of Ex/Em=480/540 for 3 min at 1 sec intervals. Each test compound was measured at 15 concentrations and in triplicates.
row,Compound,Potency
1,COC[C@@H](NC(C)=O)C(=O)NCc1ccccc1,inactive
2,CCNc1nc(Cl)nc(NC(C)(C)C#N)n1,inactive
3,C[C@]12CC[C@H]3[C@@H](CC=C4C[C@@H](O)CC[C@@]43C)[C@@H]1CC[C@@H]2O,inactive
4,Cc1ccc(CCl)cc1,inactive
5,BrCCBr,inactive
6,ClCC(Cl)(Cl)Cl,inactive
7,CCCCCCCCCCCCCl,inactive
8,N#Cc1ccncc1,inactive
9,CC1CC(=O)O1 (stereo not given),inactive
10,CCc1cc(C)cc(CC)c1-c1c(OC(=O)C(C)(C)C)n2n(c1=O)CCOCC2,inactive
11,Nc1nc(=S)[nH][nH]1,inactive
12,CCOP(=O)(OCC)SCCSCC,inactive
13,CC(C)(C1CCC(O)CC1)C1CCC(O)CC1 (stereo not given),inactive
14,O=[N+]([O-])c1cc(Cl)ccc1Cl,inactive
15,C=CC(=O)OCC(C)C,inactive
16,[Cl-].[Cl-].[Hg+2],inactive
17,CC(C)CC(C)(c1ccc(O)cc1)c1ccc(O)cc1,inactive
18,Oc1ccccc1Cl,inactive
19,COc1ccccc1OC,inactive
20,COP(=O)(CCC(=O)NCO)OC,inactive

row,Compound,Potency
1,ClCCN1CCOCC1,inactive
2,c1ccc(N=NNc2ccccc2)cc1,inactive
3,COc1cccc(C=O)c1,inactive
4,O=C(Nc1ccc(Br)cc1)c1cc(Br)cc(Br)c1O,inactive
5,Cc1cccc(C#N)c1,inactive
6,CCCCC(CC)COC(=O)c1ccc(C(=O)OCC(CC)CCCC)c(C(=O)OCC(CC)CCCC)c1 (stereo not given),inactive
7,CC(C)(C#N)N=NC(C)(C)C#N,inactive
8,Nc1ccc(-c2ccc(N)c(Cl)c2)cc1Cl,inactive
9,C[N+](C)(C)C,inactive
10,C=CC(C)=O,inactive
11,C=CCc1ccccc1O,inactive
12,CCC(CC)Nc1c([N+](=O)[O-])cc(C)c(C)c1[N+](=O)[O-],inactive
13,ClCCN1CCCC1,inactive
14,ClCc1ccccn1,inactive
15,CCCCN(CC)c1c([N+](=O)[O-])cc(C(F)(F)F)cc1[N+](=O)[O-],inactive
16,CCCCc1c(C)nc(NCC)[nH]c1=O,inactive
17,O=S(=O)(O)O,inactive
18,C[N+](C)(C)Cc1ccccc1,inactive
19,CON(C)C(=O)Nc1ccc(Cl)cc1,inactive
20,N#CCNCC#N,inactive
